The whole screen tested about 39,000 compounds, of which about 3,300 (8.5%) were called active. The sample holds actives, similar compounds and a random draw of the others, so the mix is not that of the screen.

The subject of this assay is HepG2. Put plainly: cytotoxicity call (relative viability < 0.9). Particulars: 10 µM.
Regarding `N[C@H](CO)C(=O)O`, the cytotoxicity call was “inactive”.
As for `C[C@H](CO)N1C[C@H](C)[C@H](CN(C)Cc2ccc(Oc3ccccc3)cc2)Oc2ccc(NS(=O)(=O)c3ccc(Cl)cc3)cc2C1=O`, the entry is “inactive”; as for `C[C@@H]1CCCCO[C@@H](CN(C)C(=O)NC2CCCCC2)[C@H](C)CN([C@@H](C)CO)C(=O)c2cc(NC(=O)c3ccncc3)ccc2O1`, “inactive”.
Consider `Cc1ccc(S(=O)(=O)Nc2ccc3c(c2)C(=O)N([C@H](C)CO)C[C@H](C)[C@H](CN(C)Cc2ccc(Oc4ccccc4)cc2)O3)cc1`, for which the cytotoxicity call is “inactive”.
`C[C@@H]1CCCCO[C@H](CN(C)S(=O)(=O)c2ccc(F)cc2)[C@H](C)CN([C@@H](C)CO)C(=O)c2cc(NC(=O)Nc3ccc(C(F)(F)F)cc3)ccc2O1`: the cytotoxicity call is “active”.
Turning to `C[C@@H]1CCCCO[C@@H](CN(C)Cc2ccncc2)[C@H](C)CN([C@H](C)CO)C(=O)c2cc(NS(=O)(=O)c3ccc(Cl)cc3)ccc2O1`, the cytotoxicity call is “inactive”.
Turning to `C[C@H]1CN([C@@H](C)CO)C(=O)Cc2cc(NS(=O)(=O)c3ccc(Cl)cc3)ccc2O[C@H]1CN(C)Cc1ccc(Oc2ccccc2)cc1`, the cytotoxicity call was “active”.
To `COc1ccc(S(=O)(=O)N(C)C[C@@H]2OCCCC[C@H](C)Oc3ccc(NC(=O)Nc4ccc(C(F)(F)F)cc4)cc3C(=O)N([C@@H](C)CO)C[C@H]2C)cc1` belongs “inactive”; to `C[C@H]1CN([C@@H](C)CO)C(=O)c2cc(C#Cc3ccccc3)cnc2O[C@H]1CN(C)S(=O)(=O)c1ccccc1F`, “inactive”.
As for `COCCOC(=O)N1C(=O)[C@@]2(c3ccccc31)[C@H](C(=O)Nc1nc3ccccc3s1)[C@H]1C(=O)O[C@H](c3ccccc3)[C@H](c3ccccc3)N1[C@@H]2c1ccc(OCCO)cc1`, the cytotoxicity call is “inactive”.
Take `N#CC1(N[C@@H](Cc2ccccc2)c2ccccc2)CCCCCC1`: the cytotoxicity call was “inactive”.
For the compound `C[C@H](CO)N1C[C@H](C)[C@@H](CN(C)Cc2ccc(Cl)c(Cl)c2)OCCCC[C@H](C)Oc2ccc(NS(=O)(=O)c3ccccc3)cc2C1=O`, the cytotoxicity call was “active”.
Take `CNC(=O)[C@H]1Cc2ccccc2N1C(=O)COC`: the cytotoxicity call is “inactive”.
For the compound `C[C@@H]1CN([C@@H](C)CO)S(=O)(=O)c2ccc(-c3cccc(F)c3)cc2O[C@@H]1CN(C)S(C)(=O)=O`, the cytotoxicity call was “inactive”.
On to `C[C@H](CO)N1C[C@H](C)[C@H](CN(C)Cc2ccc(Cl)c(Cl)c2)Oc2ccc(NC(=O)CCCCCC(=O)Nc3ccccc3N)cc2CC1=O`, for which the cytotoxicity call was “inactive”.
Regarding `COc1ccc(CN(C)C[C@H]2Oc3ccc(NC(=O)Nc4ccc(C(F)(F)F)cc4)cc3CC(=O)N([C@H](C)CO)C[C@H]2C)cc1`, the cytotoxicity call was “active”.
Consider `CC(C)NC(=O)N(C)C[C@@H]1OCCCC[C@@H](C)Oc2ccc(NC(=O)Nc3ccccc3)cc2C(=O)N([C@@H](C)CO)C[C@H]1C`, for which the cytotoxicity call is “inactive”.
In the case of `COC(=O)CC[C@H]1CCCNC1`, the cytotoxicity call was “inactive”.
With `C=CCOC(=O)[C@H]1[C@@H]2C(=O)O[C@@H](c3ccccc3)[C@@H](c3ccccc3)N2[C@@H](c2ccc(OCCOC(=O)[C@@H]3C[C@@H]4C(=O)NCC(=O)N4[C@@H]3c3cccc(OCCO)c3)cc2)[C@]12C(=O)Nc1ccc(I)cc12`, the cytotoxicity call is “inactive”.
To `Cc1ccc(S(=O)(=O)Nc2ccc3c(c2)C(=O)N([C@H](C)CO)C[C@H](C)[C@H](CN(C)Cc2ccc(-c4ccccc4)cc2)O3)cc1` belongs “active”.
To `C[C@@H]1CN([C@H](C)CO)C(=O)c2cc(C#CC3(O)CCCC3)cnc2O[C@H]1CN(C)C(=O)Cc1cccnc1` belongs “inactive”; to `C[C@H]1CN([C@@H](C)CO)C(=O)Cc2cc(NS(=O)(=O)c3ccccc3)ccc2O[C@@H]1CN(C)Cc1ccc(Cl)c(Cl)c1`, “active”; to `C[C@@H]1CCCCO[C@@H](CN(C)C(=O)c2ccccc2)[C@@H](C)CN([C@@H](C)CO)C(=O)c2cc(NC(=O)NC3CCCCC3)ccc2O1`, “inactive”.
In the case of `OCC1CCNCC1`, the cytotoxicity call was “inactive”.
As for `C[C@@H]1CN([C@H](C)CO)C(=O)Cc2cc(NS(=O)(=O)c3cn(C)cn3)ccc2O[C@H]1CN(C)Cc1ccc(C(=O)Nc2ccccc2N)cc1`, the cytotoxicity call was “inactive”.
As to `C[C@@H]1CN([C@H](C)CO)C(=O)c2cc(NS(=O)(=O)c3ccccc3)ccc2O[C@@H](C)CCCCO[C@@H]1CN(C)C(=O)C1CCCCC1`, the cytotoxicity call was “inactive”.
On to `C[C@@H]1CN([C@@H](C)CO)C(=O)CCCn2cc(nn2)CO[C@H]1CN(C)S(=O)(=O)c1ccccc1C#N`, for which the cytotoxicity call is “inactive”.
As for `CC(C)NC(=O)Nc1ccc2c(c1)C(=O)N([C@@H](C)CO)C[C@@H](C)[C@H](CN(C)Cc1ccc(C(=O)O)cc1)O2`, the entry is “inactive”; as for `C[C@H]1CN([C@@H](C)CO)C(=O)c2cc(NC(=O)C3CCCCC3)ccc2O[C@@H]1CN(C)Cc1ccc(-c2ccccc2)cc1`, “inactive”; as for `C=CCN1C(=O)[C@]2(O[C@H](CCO)[C@@H]([Si](C)(C)c3ccc(OC)cc3)[C@@H]2C)c2cc(N3C(=O)c4cccc5cccc3c45)ccc21`, “active”.
For the compound `C[C@@H]1CCCCO[C@@H](CN(C)CC2CCCCC2)[C@@H](C)CN([C@@H](C)CO)C(=O)c2cc(NC(=O)Cc3ccccc3)ccc2O1`, the cytotoxicity call is “inactive”.
As for `O=C(NO)c1cn(CC(=O)N2CCC3(CC2)C(=O)NCN3c2ccccc2)nn1`, the cytotoxicity call is “inactive”.
Consider `COc1ccc2c3c(n(c2c1)C)[C@@H](CO)N(C[C@]13CCN(CC1)S(=O)(=O)c1cn(cn1)C)C(=O)Nc1ccc(cc1)F`, for which the cytotoxicity call is “inactive”.
As to `C[C@@H]1CN([C@H](C)CO)C(=O)c2cc(NC(=O)CCC(F)(F)F)ccc2O[C@@H](C)CCCCO[C@@H]1CN(C)CC1CCCCC1`, the cytotoxicity call is “inactive”.
As to `COc1ccc2c(c1)OC1COc3cc(OC)c(OC)cc3C1C2=O` (stereo unspecified), the cytotoxicity call is “active”.
With `CCN(CC)CCNC(C(=O)OCCC(C)C)c1ccccc1.Cl.Cl` (stereo unspecified), the cytotoxicity call is “inactive”.
Take `NS(=O)(=O)c1ccc(NC(=O)[C@H]2CCCNC2=O)cc1`: the cytotoxicity call is “inactive”.
Turning to `C[C@@H]1CN([C@H](C)CO)C(=O)Cc2cc(NC(=O)Cn3cnnn3)ccc2O[C@H]1CN(C)Cc1ccc2c(c1)OCO2`, the cytotoxicity call is “inactive”.
On to `C[C@@H]1CCCCO[C@@H](CN(C)S(=O)(=O)c2ccc(Cl)cc2)[C@@H](C)CN([C@H](C)CO)C(=O)c2cc(NC(=O)Nc3ccc4c(c3)OCO4)ccc2O1`, for which the cytotoxicity call is “inactive”.
As to `C[C@H]1CN([C@@H](C)CO)C(=O)Cc2cc(NC(=O)Nc3ccc(C(F)(F)F)cc3)ccc2O[C@@H]1CN(C)Cc1ccc(C(=O)O)cc1`, the cytotoxicity call was “inactive”.
To `C[C@@H]1CN([C@@H](C)CO)C(=O)c2cccc(NC(=O)CCCCCC(=O)Nc3ccccc3N)c2O[C@H]1CN(C)C(=O)Nc1cccc2ccccc12` belongs “inactive”.
As for `C[C@H](CO)N1C[C@H](C)[C@@H](CN(C)C(=O)Nc2ccc(C(F)(F)F)cc2)Oc2ccc(NC(=O)Nc3cccc4ccccc34)cc2CC1=O`, the entry is “inactive”; as for `Cc1[nH]c(/C=C2\C(=O)Nc3ccc(S(=O)(=O)Cc4c(Cl)cccc4Cl)cc32)c(C)c1C(=O)N1CCC[C@@H]1CN1CCCC1`, “active”; as for `CC(=O)N[C@H](Cc1ccc2ccccc2c1)C(=O)N[C@H](Cc1ccc(Cl)cc1)C(=O)N[C@H](Cc1cccnc1)C(=O)N[C@@H](CO)C(=O)N[C@@H](Cc1ccc(NC(=O)[C@@H]2CC(=O)NC(=O)N2)cc1)C(=O)N[C@H](Cc1ccc(NC(N)=O)cc1)C(=O)N[C@@H](CC(C)C)C(=O)N[C@@H](CCCCNC(C)C)C(=O)N1CCC[C@H]1C(=O)N[C@H](C)C(N)=O`, “inactive”.
As for `O=C(C[C@@H]1CC[C@@H]2[C@H](COC[C@@H](O)CN2C(=O)C2CC2)O1)NCc1ccncc1`, the cytotoxicity call is “inactive”.
To `C[C@@H]1CN([C@H](C)CO)C(=O)c2cc(NC(=O)C3CCCCC3)ccc2O[C@@H](C)CCCCO[C@@H]1CN(C)S(=O)(=O)c1ccc(F)cc1` belongs “inactive”; to `Cn1cnc(CCNC(=O)C[C@H]2CC[C@@H]3[C@H](COC[C@H](O)CN3C(=O)Nc3ccc(Cl)cc3)O2)c1`, “active”.
As for `C[C@H]1CN([C@@H](C)CO)C(=O)c2cc(NC(=O)Nc3ccc(C(F)(F)F)cc3)ccc2O[C@@H]1CN(C)S(C)(=O)=O`, the entry is “inactive”.
Consider `CC(C)C[C@@H]1NC(=O)[C@@H]2C[C@H](C(=O)NCCCCCNC(=O)CS)[C@H](c3ccc(O)cc3)N2C1=O`, for which the cytotoxicity call is “inactive”.
`C[C@H](CO)N1C[C@H](C)[C@H](CN(C)S(=O)(=O)c2ccc(Cl)cc2)Oc2ccc(NC(=O)C3CC3)cc2CC1=O`: the cytotoxicity call was “inactive”.
On to `CCN(CC)CCNc1nc(=O)[nH]nc1C`, for which the cytotoxicity call is “inactive”.
For the compound `CN(C)CCN1CCN(C)C2(CCN(S(=O)(=O)C3CC3)CC2)C1=O`, the cytotoxicity call was “inactive”.
On to `O=C(O)CN1CCCCC1=O`, for which the cytotoxicity call was “inactive”.
Regarding `CC(C)NC(=O)Nc1ccc2c(c1)C(=O)N([C@H](C)CO)C[C@@H](C)[C@@H](CN(C)C(=O)Nc1ccc(C(F)(F)F)cc1)OCCCC[C@@H](C)O2`, the cytotoxicity call was “active”.
With `C[C@H](CO)N1C[C@H](C)[C@H](CN(C)Cc2ccc(C(F)(F)F)cc2)Oc2c(NC(=O)Nc3ccc4c(c3)OCO4)cccc2C1=O`, the cytotoxicity call is “inactive”.
To `C[C@H]1CCCCO[C@@H](CN(C)C(=O)Nc2cccc3ccccc23)[C@@H](C)CN([C@@H](C)CO)C(=O)c2cc(NS(=O)(=O)c3ccc(Cl)cc3)ccc2O1` belongs “inactive”.
As for `C[C@H]1CN([C@@H](C)CO)C(=O)c2cc(NC(=O)Cc3cn(C)c4ccccc34)ccc2O[C@@H]1CN(C)S(C)(=O)=O`, the entry is “inactive”.
To `Cc1ccc(S(=O)(=O)N(C)C[C@@H]2Oc3ccc(NC(=O)Cn4cnnn4)cc3CC(=O)N([C@H](C)CO)C[C@@H]2C)cc1` belongs “inactive”; to `C[C@@H]1CCCCO[C@@H](CN(C)Cc2ccc(Cl)c(Cl)c2)[C@H](C)CN([C@@H](C)CO)C(=O)c2cc(NC(=O)Nc3ccc4c(c3)OCO4)ccc2O1`, “inactive”; to `Cc1nc(-c2ccc(OCC(C)C)c(C#N)c2)sc1C(=O)O`, “active”.
Consider `C[C@H]1CN([C@@H](C)CO)C(=O)c2cc(C#CC3(O)CCCC3)cnc2O[C@@H]1CN(C)C(=O)Nc1ccc2c(c1)OCO2`, for which the cytotoxicity call is “inactive”.
As for `O=C1OC(CN2CCOCC2)CN1N=Cc1ccc([N+](=O)[O-])o1` (stereo unspecified), the entry is “active”; as for `C[C@@H]1CCCCO[C@H](CN(C)S(=O)(=O)c2ccccc2)[C@@H](C)CN([C@@H](C)CO)C(=O)c2cc(NC(=O)CCC(F)(F)F)ccc2O1`, “inactive”; as for `CCC1(O)CC2CN(CCc3c([nH]c4ccccc34)C(C(=O)OC)(c3cc4c(cc3OC)N(C)C3C(O)(C(=O)OC)C(OC(C)=O)C5(CC)C=CCN6CCC43C65)C2)C1.O=S(=O)(O)O` (stereo unspecified), “active”.
As to `CCCc1cc(C)[nH]c(=O)c1CNC(=O)c1cc(-c2ccc(N3CCN(C(C)C)CC3)nc2)cc2c1cnn2C(C)C`, the cytotoxicity call is “active”.
With `O=C(C[C@H]1C[C@H]2c3cc(NS(=O)(=O)c4ccc(F)cc4)ccc3O[C@H]2[C@H](CO)O1)NCc1cccc(F)c1`, the cytotoxicity call is “inactive”.
Turning to `COc1ccc(S(=O)(=O)N(C)C[C@@H]2OCCCC[C@H](C)Oc3ccc(NC(=O)Nc4c(C)noc4C)cc3C(=O)N([C@H](C)CO)C[C@@H]2C)cc1`, the cytotoxicity call was “inactive”.
On to `CCS(=O)(=O)Nc1ccc2c(c1)C(=O)N(C)[C@@H]1CC[C@@H](CC(=O)NCc3ccc(OC)cc3)O[C@H]1CO2`, for which the cytotoxicity call is “inactive”.
Consider `COc1ccc2c3c([nH]c2c1)[C@@H](CO)N(Cc1ccc(cc1)Cl)C[C@]13CCN(CCc2ccccc2)CC1`, for which the cytotoxicity call was “active”.
As for `Cc1ccc(S(=O)(=O)Nc2cc([C@@H](C(=O)OC(C)C)C(=O)C(F)(F)F)c(O)c3ccccc23)c(C)c1`, the cytotoxicity call was “inactive”.
As for `O=C(O)c1ccnc(C(=O)O)c1`, the cytotoxicity call was “inactive”.
To `COc1ccc2c(c1)C(=O)C(=O)N2` belongs “inactive”; to `COc1ccc(S(=O)(=O)N(C)C[C@H]2Oc3c(NS(=O)(=O)c4cn(C)cn4)cccc3C(=O)N([C@H](C)CO)C[C@@H]2C)cc1`, “inactive”; to `C[C@@H]1CN([C@H](C)CO)C(=O)c2c(c3ccccc3n2C)-c2ccccc2CO[C@H]1CN(C)Cc1ccc(C(F)(F)F)cc1`, “active”.
Take `COc1cccc(S(=O)(=O)N2C[C@H](O)COC[C@H]3O[C@@H](CC(=O)N4CCN(c5ccccc5)CC4)CC[C@@H]32)c1`: the cytotoxicity call is “inactive”.
With `C[C@@H]1CCCCO[C@@H](CN(C)S(=O)(=O)c2ccccc2)[C@@H](C)CN([C@@H](C)CO)C(=O)c2cc(NS(=O)(=O)c3cn(C)cn3)ccc2O1`, the cytotoxicity call was “inactive”.
To `C[C@H](CO)N1C[C@H](C)[C@H](CN(C)S(C)(=O)=O)Oc2cc(-c3ccccc3F)ccc2S1(=O)=O` belongs “inactive”.
Turning to `C[C@H](CO)N1C[C@H](C)[C@H](CN(C)S(=O)(=O)c2cccs2)OCCCC[C@H](C)Oc2ccc(NS(=O)(=O)c3cn(C)cn3)cc2C1=O`, the cytotoxicity call was “inactive”.
`COCC#Cc1ccc2c(c1)O[C@H](CN(C)C(=O)Nc1ccccc1F)[C@@H](C)CN([C@H](C)CO)S2(=O)=O`: the cytotoxicity call is “inactive”.
`C[C@H]1CN([C@@H](C)CO)C(=O)c2cc(NC(=O)Nc3cccc4ccccc34)ccc2O[C@H]1CN(C)Cc1ccc(C(=O)Nc2ccccc2N)cc1`: the cytotoxicity call is “inactive”.
To `CC1CCC2C(C)C(O)OC3OC4(C)CCC1C32OO4` (stereo unspecified) belongs “active”.

The record behind these values is the antibiotic and cytotoxicity screens of Wong et al. (2023).
